The record followed here is PubChem BioAssay (NCATS).

Each structure is given as a SMILES string. Values joined by “and” are separate entries in the source; they are usually repeats but may differ in a detail not shown here. Identical values can stand only once. Inconclusive results are not listed. Active and inactive are the calls of the source. Unless noted, calls come from the whole dose curve; as a rule, active = well fitted curve in the direction sought with a large enough effect; inconclusive = small, poorly fitted or top-dose-only effect, or another doubt; inactive = no such curve, though single readings can be large; an effect the other way counts as inactive or inconclusive. *1 amine or outer side, *2 acyl side, *3 side chain or, on linkers, in order; H or OH if unused. Where a SMILES comes first, the peptide text is derived from it. Bridges are numbered along the chain shown (N, C = ends). Roman numbers before positions name the chains, in order. [ ]: non-standard residue; d: D form. ξ: configuration not given here. Actinocin(9to1) = Cc1c2oc3c(C)ccc(C(=O)[*:1])c3nc-2c(C(=O)[*:2])c(N)c1=O; ξNMeV = CNC(C(=O)O)C(C)C; ξV = CC(C)C(N)C(=O)O; Sar = CNCC(=O)O

Assay [1] has as its target Luciferin 4-monooxygenase (Photinus pyralis) (UniProt P08659). The experiment in a line: Biochemical firefly luciferase enzyme assay for NPC (AID 624030).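 Note: purified P. pyralis luciferase at 10 nM with luciferin and ATP substrate; 0% = DMSO and -100% = full luciferase inhibition by PTC124 control; nearly all actives have a fitted effect of over 70% in size.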 In short, it runs like this:
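Direct inhibition of firefly luciferase enzyme (10 nM final, 50 mM Tris Acetate) assessed by luminescence within 5 minutes. Percent activity scaled between DMSO and PTC124 positive control, with concentration-effect curves classified by fit quality and response.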

A short description of assay [2]: S16 Schwann cell viability assay (CellTiter-Glo assay) (AID 624031). Note: nearly all actives have a fitted effect of over 70% in size. Note: potency is the fitted concentration of half-maximal effect. In short, it runs like this:
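Cells were seeded at 500-750 per well in phenol red-free DMEM with 10% FBS and left overnight. Compounds or DMSO were pinned in, incubation ran 24 h at 37 °C/5% CO2, then CellTiter-Glo reagent was added and luminescence measured.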
On the technique in general: Cellular ATP, detected with luciferase, serves as a proxy for viable cell number.

Assay [3] is described as follows: S16 Schwann cell PMP22 intronic element firefly luciferase assay (AID 624032).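 Note: plate controls were DMSO for no effect and PTC124 positive control mean for full effect; nearly all actives have a fitted effect of over 30% in size.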 In short, it runs like this: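 Luciferase reporter of PMP22 intronic-element expression in stably transfected S16 rat Schwann cells, read by ONE-Glo luminescence after 24 h compound exposure at 37 C. Activity scaled between DMSO (0%) and positive-control PTC124; concentration-effect curves quality-classified.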

Assay [4] in a line: S16 Schwann cell PMP22 intronic element beta-lactamase assay (AID 624044; calls by dose curve;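 note: 0% = DMSO and -100% = potassium clavulanate positive control; nearly all actives have a fitted effect of over 15% in size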). The method, boiled down: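 Rat S16 Schwann cells with beta-Lac driven by a PMP22 intronic element, compound-treated 24 h at 37 °C. LiveBLAzer FRET B/G read: 460 nm normalized to potassium clavulanate vs DMSO; 535 nm FRET as viability; concentration-effect curves classified.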
A short description of assay [5]: qHTS Assay for Identification of Small Molecule Agonists for NFkB Signaling Pathway. (AID 624478).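 Note: compounds tested together with TNF alpha at its EC50 of 10 pM; 0% is about no effect.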 In short, it runs like this:
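ME-180 cervical carcinoma, stable NFkB-RE beta-lactamase reporter; 1000 cells/well, overnight attachment; cpd + TNF alpha 10 pM final, 5 h 37 C; LiveBLAzer 2 h RT; FRET 460/530 nm, ex 405 nm.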

The nature of assay [6]: qHTS Assay for Identification of Small Molecule Antagonists for NFkB Signaling Pathway. (AID 624479; calls by dose curve;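 note: pathway stimulated with TNF alpha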; note: potency is the fitted concentration of half-maximal effect). Background: qHTS replaces the single test concentration by a dilution series.
Assay [7] is described as follows: Cell Proliferation Assay against the TMD8 Cell Line (AID 651645).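 Note: cells exposed to compound for 48 h before reading.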 The note with it: TMD8 DLBCL cell line proliferation/viability; at 46.1 µM (top of the series) unless noted. The method, boiled down:
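TMD8 ABC DLBCL cells, 500 per well in phenol red-free RPMI with 5% FBS, were treated with compound by pin transfer and incubated 48 hours at 37C, 5% CO2. Viability was read by CellTiter-Glo luminescence, normalised to DMSO (100%) and 9.2 uM bortezomib (0%).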

The nature of assay [8]: Cell Proliferation Assay against the HBL1 Cell Line (AID 651646).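 Note: cells exposed to compound for 48 h before reading.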 The note with it: HBL1 DLBCL cells; at 46.1 µM (top of the series) unless noted. In short, it runs like this: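 Luminescent ATP read-out (CellTiter-Glo) after 48 h compound exposure of HBL1 cells at 37 °C; percent activity was scaled between DMSO as 100% and 9.2 uM bortezomib (final) as 0%.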
Assay [9] in a line: Cytotoxicity counterscreen for NFkB agonists and antagonists (AID 624476; note: potency is the fitted concentration of half-maximal effect). (Counterscreens check selectivity or assay interference.)
A short description of assay [10]: Cell Proliferation Assay against the TMD8 Cell Line (Caspase readout at 16 hrs) (AID 651712). Note: potency is the fitted concentration of half-maximal effect. The method, boiled down: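 Apoptotic response of TMD8 cells was judged from caspase 3/7 activation following a 16 hour compound incubation at 37 °C. Luminescent signal was converted to percent activity, with DMSO set as 0% and 9.2 uM final bortezomib as 100%.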
Assay [11] in a line: Cell Proliferation Assay against the TMD8 Cell Line (Caspase readout at 8 hrs) (AID 651713). In short, it runs like this:
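Seed log-phase TMD8 cells, add compound by pin tool, incubate 8 h at 37C under 5% CO2, equilibrate to room temperature, add Caspase-Glo, wait 15 min, read luminescence; percent activity uses DMSO and 9.2 uM bortezomib controls.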

A short description of assay [12]: qHTS assay for small molecule activators of the p53 signaling pathway (AID 651743; active = well fitted activation curve with a large enough effect in the signal ratio, not every such curve was filed as active; the % refers to the signal ratio; note: % of control where 0% means no effect). To be noted: HCT-116 p53RE-bla, beta-lactamase FRET ratio, 16 h; activation: stronger effect = higher value. The method, boiled down: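 Read-out is fluorescence intensity from the LiveBLAzer B/G FRET substrate, added for 2 hours at room temperature after HCT-116 p53RE-bla cells had been incubated with compounds for 16 hours at 37 C.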

Luciferin 4-monooxygenase (Photinus pyralis), sequence (P08659 whole entry, looked up): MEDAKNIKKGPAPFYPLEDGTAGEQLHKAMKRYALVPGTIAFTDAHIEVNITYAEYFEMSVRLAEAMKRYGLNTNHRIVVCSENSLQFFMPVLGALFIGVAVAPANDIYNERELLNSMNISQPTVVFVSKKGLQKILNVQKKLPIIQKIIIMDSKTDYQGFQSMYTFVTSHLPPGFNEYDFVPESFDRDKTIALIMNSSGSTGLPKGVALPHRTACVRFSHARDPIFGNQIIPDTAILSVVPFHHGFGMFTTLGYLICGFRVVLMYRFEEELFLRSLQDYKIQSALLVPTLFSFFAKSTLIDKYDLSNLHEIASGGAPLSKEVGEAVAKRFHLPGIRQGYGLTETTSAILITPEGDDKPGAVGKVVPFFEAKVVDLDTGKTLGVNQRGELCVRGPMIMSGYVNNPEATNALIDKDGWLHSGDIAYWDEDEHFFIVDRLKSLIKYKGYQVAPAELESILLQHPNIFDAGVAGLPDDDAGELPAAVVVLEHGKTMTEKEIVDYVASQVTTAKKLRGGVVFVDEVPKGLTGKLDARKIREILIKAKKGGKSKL

For the compound `CCC(=O)NCCC1CCc2ccc3c(c21)CCO3` (centres undefined), the Potency result in assay [1], in assay [2], in assay [3] and in assay [4] was “inactive” in each case.

As to `COC(=O)C1=C(C)NC(C)=C(C(=O)OCCCN2CCC(c3ccccc3)(c3ccccc3)CC2)[C@H]1c1cccc([N+](=O)[O-])c1`, in assay [5], the outcome was inactive. Also, the Potency in assay [6] was 23700 nM (active). Besides, the viability (% of control) in [7] was found to be 2.99%. Besides, in assay [8], the viability, percent of control stood at 1.4%.

As for `NC(=O)Nc1cc(-c2ccc(CN3CCOCC3)c(F)c2)sc1C(=O)N[C@H]1CCCNC1`, the Potency in assay [9] was 590 nM (active); in assay [6], 4730 nM (active); in [10], 46.9 nM (active). The compound was called inactive in assay [5]. For the same compound, the viability (% of control) in assay [7] turned out to be 1.45%. The viability, percent of control in assay [8] was determined as 10.1%.

Regarding `CC[C@@H](C(=O)O)C1CC[C@H](C)C([C@@H](C)[C@H](O)[C@H](C)C(=O)[C@H](CC)C2O[C@]3(C=C[C@@H](O)[C@]4(CC[C@@](C)(C5CC[C@](O)(CC)[C@H](C)O5)O4)O3)[C@H](C)C[C@@H]2C)O1` (some centres undefined), the call in [5] was inactive. Further, in [7], the viability (% of control) amounted to 2.54%. Besides, in assay [8], the viability, percent of control was 11.4%.

Regarding `CN(NC(=O)CC(=O)NN(C)C(=S)c1ccccc1)C(=S)c1ccccc1`, the Potency result in [9], in assay [6], in [10] and in assay [11] was “inactive” each time. Besides, in assay [5], the outcome was inactive. In assay [7], the viability (% of control) came to 81.1%. In addition, the viability, percent of control in assay [8] is 60.8%.

Consider `CNC1CCN(C(Cc2cccc(-c3ccncc3)c2)C(=O)c2sc3c(F)ccc(F)c3c2Cl)CC1` (centres undefined), for which the compound was called inactive in [5]. Further, the Potency entry in assay [6] was “inactive”. In [7], the viability (% of control) amounted to 0.928%. In addition, the viability, percent of control in assay [8] worked out at 0.927%.

For the compound `Cc1ccccc1OCC(O)CNCCOc1ccc(C(N)=O)cc1` (centres undefined), the Potency result in assay [1], in [3] and in [4] was “inactive” throughout.

For `O=C(O)CC/C=C\CC[C@H]1[C@@H](N2CCCCC2)[C@@H](O)C[C@@H]1OCc1ccc(-c2ccccc2)cc1`, the Potency result in assay [9], in assay [6], in [10] and in [11] was “inactive” throughout. Further, the result in assay [5] was inactive. Moreover, the viability (% of control) in [7] was found to be 104%. Moreover, the viability, percent of control in assay [8] turned out to be 105%.

Take `Cc1c2oc3c(C)ccc(C(=O)N[C@@H]4C(=O)NC(C(C)C)C(=O)N5CCC[C@H]5C(=O)N(C)CC(=O)N(C)C(C(C)C)C(=O)O[C@@H]4C)c3nc-2c(C(=O)N[C@@H]2C(=O)NC(C(C)C)C(=O)N3CCC[C@H]3C(=O)N(C)CC(=O)N(C)C(C(C)C)C(=O)O[C@@H]2C)c(N)c1=O` (some centres undefined) (I: T[ξV]P[Sar][ξNMeV] / II: T[ξV]P[Sar][ξNMeV]; ester I:1-I:C, II:1-II:C; linker I:N-II:N via Actinocin(9to1)): the figures for the Potency in assay [9] and in assay [6] were 1.3 nM (active) and 11.9 nM (active), respectively. The compound was called inactive in assay [5]. In addition, in assay [7], the viability (% of control) worked out at 3.49%. The viability, percent of control in assay [8] came to 21.5%.

Consider `CC(=O)Oc1c(C)cc(OCC(O)CNC(C)C)c(C)c1C` (centres undefined), for which the Potency result in assay [1], in assay [2], in assay [3] and in assay [4] was “inactive” each time.

With `O=S(=O)(O)c1ccc2c(N=Nc3ccc(S(=O)(=O)O)c4ccccc34)c(O)c(S(=O)(=O)O)cc2c1`, the Potency entry in assay [4] is “inactive”.

With `CN(C)CCCN1c2ccccc2C(C)(C)c2ccccc21`, the Potency entry in assay [1], in assay [3] and in assay [4] was “inactive” in each case. The Potency in [2] was 28700 nM (active).

`CC(NC(=O)Cc1cc(F)cc(F)c1)C(=O)NC(C(=O)OC(C)(C)C)c1ccccc1` (centres undefined): the Potency entry in assay [9], in assay [6], in assay [10] and in [11] was “inactive” in each case. Besides, the result in assay [5] was inactive. In assay [7], the viability (% of control) was determined as 90.6%. The viability, percent of control in assay [8] came to 103%.

In the case of `O=C(O)CN(CCN(CC(=O)O)CC(=O)O)CC(=O)O`, the Potency entry in assay [1], in assay [2], in assay [3] and in [4] was “inactive” each time. Moreover, the activation in [12] was -1.95% (inactive) and 0.161% (inactive).
